# Assay results published in PubChem BioAssay (NCATS).
# Records with an inconclusive call do not appear. Entries that show only a call come without a potency. Activity calls are given as the source filed them. Unless noted, calls follow the shape of the dose curve; as a rule, active = well fitted curve in the direction sought with a large enough effect; inconclusive = small, poorly fitted or top-dose-only effect, or another doubt; inactive = no such curve, though single readings can be large; an effect the other way counts as inactive or inconclusive.
# Columns and labels:
# [1] = Cytometric Cell-Based qHTS for Inhibitors of the mTORC1 Signaling Pathway in MEF (Tsc2-/-, p53-/-) Cells (AID 2660);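 also: percent of cells above a phospho-rpS6 to PI ratio cutoff in each well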
# Summary of the method: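 Immunofluorescence qHTS of rpS6 Ser235/236 phosphorylation: MEFs (Tsc2-/-, p53-/-) treated 24 h, 37 C, in DMEM + 10% FBS. Alexa-488 signal normalized to PI count, referenced to rapamycin (7.5 nM) and DMSO; PI cell number recorded for viability.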
# [2] = High Content Imaging Cell-Based qHTS for Inhibitors of the mTORC1 Signaling Pathway in MEF (Tsc2-/-, p53-/-) Cells (AID 2666); conditions: at 38.3 µM (top of the series);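 also: percent of cells scored positive for phospho-rpS6 Ser235/236 immunostaining by imaging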
# Summary of the method: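 Read-out: % positive cells per well, with thresholds from highest- and lowest-signal wells, based on phospho-rpS6 (Ser235/236) intensity normalized to Hoechst nuclear stain. Cells: Tsc2-/-, p53-/- MEFs carrying empty vector; compound 24 hrs, 37 degree Celsius.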
# [3] = High Content Imaging Cell-Based qHTS for Inhibitors of the mTORC1 Signaling Pathway in MEF Cells (AID 2667);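 also: Tsc2-/- p53-/- MEFs stably re-expressing wild-type Tsc2 exposed 24 h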
# Summary of the method: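 MEF (Tsc2-/-, p53-/-, WT Tsc2 re-expressed); cpd 24 h, 37 °C; PFA fix; Alexa-488 anti-p-rpS6 Ser235/236, PI, Hoechst; IN Cell imaging; Hoechst/Alexa-488 intensity ratio; % active cells, thresholds set from rapamycin and DMSO wells.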
# [4] = Cytometry Cell-Based qHTS for Inhibitors of the mTORC1 Signaling Pathway in MEF cells (AID 2668);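 also: Tsc2-/- p53-/- mouse embryonic fibroblasts stably re-expressing wild-type Tsc2; percent cells positive for phospho-rpS6 Ser235/236 relative to propidium iodide stain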
# Summary of the method: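 Read-out: phospho-rpS6 Ser235/236 immunofluorescence normalized to propidium iodide intensity, scored as % active cells against a rapamycin (7.5 nM) threshold. Cells: Tsc2-/-, p53-/- MEFs stably expressing WT Tsc2, compound-treated 24 hrs at 37 degree Celsius.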
# [5] = target: Ubiquitin carboxyl-terminal hydrolase 2 (Homo sapiens) (UniProt O75604); assay: qHTS Validation Assay for Inhibitors of Ubiquitin-specific Protease USP2a Using CHOP2 as the Reporter (AID 463106)
# Summary of the method: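 USP2 core (10nM final) was preincubated with compound for 30min at RT in 20mM Tris-HCl pH 8.0, 2mM CaCl2, 2mM beta-mercaptoethanol, 0.05% CHAPS. Ub-CHOP2 and reporter substrate (25nM each) were added, and fluorescence (Ex 485/Em 531nm) was read after 60min.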
# [6] = target: DNA polymerase III PolC-type (Bacillus subtilis (strain 168)) (UniProt P13267); assay: qHTS Validation Assay for the Inhibitors of DNA Replication in Gram-Positive Bacteria (AID 485295);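 also: reconstituted holoenzyme with PolC plus beta clamp SSB and primase; PicoGreen fluorescence of double-stranded DNA made on primed circular M13 template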
# Summary of the method: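 PicoGreen fluorescence (ex 480–485/em 535–540 nm) reports dsDNA synthesized on ssM13Gori template with dNTPs/NTPs. Enzyme: holoenzyme rebuilt from purified PolC, beta subunit, SSB and primase. Compound preincubated before substrate addition; RT throughout.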
# [7] = target: Tumor susceptibility gene 101 protein (Homo sapiens) (UniProt Q99816); assay: qHTS Validation Assay for Iinhibitors of HIV-1 Budding by Blocking the Interaction of PTAP/TSG101 (AID 485342; calls by dose curve)
# Summary of the method: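 FP read-out: FITC-PTAP peptide, 50 nM final, binding Tsg101 binding domain, 10 uM final; 20 min r.t.; 10 mM HEPES pH 7.5, 0.15 M NaCl, 0.01% Tween 20, 3 mM EDTA, 0.1 mM TCEP.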
# [8] = target: Beta-2 adrenergic receptor (Homo sapiens) (UniProt P07550); assay: qHTS validation assay of beta-arrestin-biased ligands of beta2-adrenergic receptor (AID 485366)
# Summary of the method: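 Arrestin-recruitment (Tango) reporter: ligand-bound beta2-AR recruits beta-arrestin, releasing tTA, which upregulates luciferase. Titrations of up to 46 microM incubated 18 hr at 37 degrees C before luminescent readout.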
# [9] = target: Thioredoxin reductase 1, cytoplasmic (Rattus norvegicus) (UniProt O89049); assay: qHTS Assay for Substrates of Mammalian Selenoprotein Thioredoxin Reductase 1 (TrxR1) (AID 488772);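 also: NADPH fluorescence in the first read after selenite addition and not the 8 min delta; a drop in NADPH fluorescence below the no-compound background marks a TrxR1 substrate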
# Summary of the method: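 Quantitative HTS in Tris-HCl buffer at pH 7.5 with EDTA and Tween-20, using rat TrxR1, 400 uM NADPH and 400 uM selenite (final). A fall in initial NADPH fluorescence relative to background marked substrate behaviour.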
# [10] = target: Thioredoxin reductase 1, cytoplasmic (Rattus norvegicus) (UniProt O89049); assay: qHTS Assay for Inhibitors of Mammalian Selenoprotein Thioredoxin Reductase 1 (TrxR1) (AID 488773); conditions: Potency: inhibition;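 also: drop in NADPH fluorescence over an 8 min run after selenite addition; nearly all actives have a fitted effect of over 40% in size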
# Summary of the method: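 Steps: enzyme (90 nM) plus NADPH (400 uM final), 5 min at ~22 deg C; compound added, 15 min; selenite (400 uM final) added; fluorescence followed for 8 min. Concentration-response curves derived from the normalized delta values.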
# [11] = target: M-phase phosphoprotein 8 (Homo sapiens) (UniProt Q99549); assay: qHTS Validation Assay for Inhibitors for MPP8 Chromodomain Interactions with Methylated Histone Tails (AID 488949);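 also: AlphaScreen signal from MPP8 chromodomain bound to biotinylated H3K9me3 peptide; top concentration of the series differs between compounds; nearly all actives have a fitted effect of over 55% in size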
# Summary of the method: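 AlphaScreen read-out: streptavidin donor and nickel chelate acceptor beads (final 10 ug/mL), 30 min in the dark at RT. Complex of 50 nM MPP8 and 50 nM b-H3(1-18)K9me3 peptide had been exposed to compounds for 30 min beforehand.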
# [12] = target: Chromobox protein homolog 1 (Homo sapiens) (UniProt P83916); assay: qHTS Validation Assay for Inhibitors of HP1-beta Chromodomain Interactions with Methylated Histone Tails (AID 488953);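 also: loss of AlphaScreen luminescence from HP1-beta binding biotinylated H3K9me3 peptide; nearly all actives have a fitted effect of over 50% in size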
# Summary of the method: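 Measured as loss of AlphaScreen luminescence from streptavidin donor and nickel acceptor beads (10 ug/mL final) bridging HP1-beta and biotin-H3(1-18)K9me3, each 50 nM. Compounds met the preassembled complex for 30 min at RT.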
# [13] = target: D(1A) dopamine receptor (Homo sapiens) (UniProt P21728); assay: HTS Assay for Allosteric Agonists of the Human D1 Dopamine Receptor: Primary Screen for Agonists (AID 488981)
# Summary of the method: (§1)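 Tetracycline-induced HEK293 T-REx cells force-coupled to calcium signalling were incubated overnight at 30 C and dye-loaded at room temperature. Calcium flux over 180 s after compound addition flagged agonists; a further 180 s read after EC20 dopamine flagged potentiators.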
# [14] = target: D(1A) dopamine receptor (Homo sapiens) (UniProt P21728); assay: HTS Assay for Allosteric Agonists of the Human D1 Dopamine Receptor: Primary Screen for Potentiators (AID 488982)
# Summary of the method: as §1
# [15] = target: D(1A) dopamine receptor (Homo sapiens) (UniProt P21728); assay: HTS Assay for Allosteric Agonists of the Human D1 Dopamine Receptor: Primary Screen for Antagonists (AID 488983);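 also: calcium flux response to an EC80 dopamine challenge measured with no-wash dye; nearly all actives have a fitted effect of over 65% in size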
# Summary of the method: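 Screening of inducible HEK293 T-REx D1 cells: compound first, EC80 dopamine 180 s later, each phase read kinetically for calcium over 180 s.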
# [16] = Validation screen for small molecules that induce genotoxicity in human embryonic kidney (HEK293T) cells expressing luciferase-tagged ELG1 (AID 493106)
# Summary of the method: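 Reporter-gene quantitative HTS in HEK293T cells carrying luciferase-tagged ELG1, whose level climbs under genotoxic stress. Compound exposure lasts 16 hr at 37 °C before luciferase detection.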
# [17] = target: ATPase family AAA domain-containing protein 5 (Homo sapiens) (UniProt Q96QE3); assay: Validation screen for small molecules that inhibit ELG1-dependent DNA repair in human embryonic kidney (HEK293T) cells expressing luciferase-tagged ELG1 (AID 493107);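 also: cells co-treated with the DNA-damaging agent 5-fluorouridine alongside compound; inhibitors lower the ELG1-luciferase luminescence signal; nearly all actives have a fitted effect of over 70% in size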
# Summary of the method: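 Quantitative HTS in HEK293T cells carrying luciferase-tagged ELG1, stimulated with 5-fluorouridine alongside compound for 16 hr. Loss of luciferase signal marks inhibition of ELG1 response.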
# [18] = Nrf2 qHTS screen for inhibitors: Validation (AID 493153; active = well fitted inhibition curve with a large enough effect in the main read-out, with a control signal flat, not every such curve was filed as active); conditions: viability change: measured here: cytotoxicity max response
# Summary of the method: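 Dose-response validation uses reporter A549 cells with firefly luciferase under an antioxidant response element. Compounds stay on cells 18-24 h at 37°C, and luminescence indicates Nrf2-driven transcription.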
# [19] = qHTS for Inhibitors of Cell Surface uPA Generation: Validation Assay (AID 493164);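 also: RAW 264.7 macrophage cells exposed to compound for 18 h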
# Summary of the method: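 RAW 264.7, 4000 cells/well, o/n plating; cpd 7-pt 1:5 dilution 2.45 nM–38.3 uM final; 18 h, 37 C/5% CO2; ATP-Lite, 5 s luminescence exposure.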
# [20] = target: Phosphoglycerate kinase, glycosomal (Trypanosoma brucei brucei) (UniProt P07378); assay: qHTS Validation Assay to Find Inhibitors of Phosphoglycerate Kinase (AID 504547)
# Summary of the method: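 Substrate/PGK mix plus compound; reaction started with GAPDH (100nM final) to form 1,3-BPG; 60 min RT; Kinase-Glo Plus 10 min; luminescence. TEA 100mM pH 7.6, MgCl2 5mM, Tween-20 0.01%.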
# [21] = target: phosphoglycerate mutase (Leishmania major) (UniProt Q4Q090); assay: qHTS Validation Assay to Find Inhibitors of Phosphoglycerate Mutase (AID 504548);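 also: end-point luminescence from Kinase-GloPlus after the PGAM reaction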
# Summary of the method: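 L. major PGAM (1.25nM final) was added to substrate buffer and pinned compound, incubated 45 minutes at room temperature, then Kinase-GloPlus added; luminescence read after 10 minutes. Buffer: 100 mM TEA pH 7.6, 5 mM MgCl2, 0.01% Tween-20.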
# [22] = target: Ubiquitin carboxyl-terminal hydrolase 1 (Homo sapiens) (UniProt O94782); assay: Inhibitors of USP1/UAF1: Pilot qHTS (AID 504865);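 also: rhodamine fluorescence freed from ubiquitin-rhodamine substrate followed over time; top concentration of the series differs between compounds; nearly all actives have a fitted effect of over 35% in size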
# Summary of the method: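 1nM USP1/UAF1 + cpd, 15 min RT; start w/ Ub-Rho 150nM final; kinetic FL 480/540 nm, 6 reads q60 s. Buffer 50mM HEPES pH 7.8, 0.5mM EDTA, 1mM TCEP, 0.01% Tween-20, 0.1 mg/ml BSA.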
# [23] = qHTS for Inhibitors of ATXN expression: Validation (AID 588378); also: nearly all actives have a fitted effect of over 75% in size
# Summary of the method: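 Cells: HEK293-ATXN2-FFLuc, phenol-red free DMEM, 2 h attachment. Compound pin-transfer, 24 h, 37 degrees C, 5% CO2. CellTiter-Fluor 30 min, Ex405/Em525; Bright-Glo 5 min, luminescence 2 s exposure.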
# [24] = target: Glutaminase kidney isoform, mitochondrial (Homo sapiens) (UniProt O94925); assay: qHTS for Inhibitors of Glutaminase (GLS): LOPAC Validation (AID 624146);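 also: glutamate product detected by oxidase and peroxidase coupled Amplex red fluorescence gain; nearly all actives have a fitted effect of over 60% in size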
# Summary of the method: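 hKGA in 45 mM KH2PO4 pH 8.2, 0.02% Tween-20 with pin-transferred compounds; 1 mM L-glutamine (stock) plus glutamate oxidase/HRP/Amplex Red coupling added. Fluorescence read initially and after 30 min at RT.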
# [25] = target: Glucagon-like peptide 1 receptor (Homo sapiens) (UniProt P43220); assay: qHTS of GLP-1 Receptor Agonists: LOPAC Validation (AID 624148);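 also: higher luminescence signal means agonism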
# Summary of the method: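 HEK293 cells stably co-expressing a cAMP-responsive luciferase reporter and a hypersensitive GLP-1R were plated 12 h at 37 °C and exposed to compounds for 4-6 hr at 37 °C, 5% CO2. Luminescence was read 12 min after adding detection reagent.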
# [26] = qHTS of Nrf2 Activators: LOPAC Validation (AID 624149)
# Summary of the method: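 ARE reporter activation measured in AREc32 firefly luciferase cells after 24 hr compound exposure; Steady-Glo luminescence.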
# D(1A) dopamine receptor (Homo sapiens), sequence (P21728 whole entry, looked up): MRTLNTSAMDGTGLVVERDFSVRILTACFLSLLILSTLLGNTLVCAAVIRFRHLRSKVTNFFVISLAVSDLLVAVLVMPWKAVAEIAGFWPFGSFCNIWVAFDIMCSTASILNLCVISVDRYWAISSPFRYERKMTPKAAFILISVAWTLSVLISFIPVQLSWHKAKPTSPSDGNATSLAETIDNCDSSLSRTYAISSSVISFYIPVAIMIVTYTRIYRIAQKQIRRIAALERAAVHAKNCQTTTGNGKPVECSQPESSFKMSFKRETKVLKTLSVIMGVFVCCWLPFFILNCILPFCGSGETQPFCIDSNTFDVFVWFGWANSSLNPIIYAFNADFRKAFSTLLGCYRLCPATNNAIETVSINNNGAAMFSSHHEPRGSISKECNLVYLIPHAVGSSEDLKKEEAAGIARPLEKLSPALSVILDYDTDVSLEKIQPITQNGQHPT
# Thioredoxin reductase 1, cytoplasmic (Rattus norvegicus), sequence (O89049 whole entry, looked up): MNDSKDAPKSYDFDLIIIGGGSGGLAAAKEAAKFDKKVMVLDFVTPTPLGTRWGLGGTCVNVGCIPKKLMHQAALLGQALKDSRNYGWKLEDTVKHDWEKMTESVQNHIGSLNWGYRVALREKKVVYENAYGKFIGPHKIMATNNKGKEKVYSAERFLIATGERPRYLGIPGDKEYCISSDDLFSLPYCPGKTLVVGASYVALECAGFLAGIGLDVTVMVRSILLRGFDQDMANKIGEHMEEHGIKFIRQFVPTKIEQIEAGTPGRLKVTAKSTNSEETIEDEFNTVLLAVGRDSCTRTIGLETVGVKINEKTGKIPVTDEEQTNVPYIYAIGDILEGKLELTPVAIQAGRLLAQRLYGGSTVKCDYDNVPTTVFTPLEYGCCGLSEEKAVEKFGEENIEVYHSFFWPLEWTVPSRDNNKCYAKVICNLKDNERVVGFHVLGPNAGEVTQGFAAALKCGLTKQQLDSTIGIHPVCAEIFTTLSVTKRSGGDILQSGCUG
# Tumor susceptibility gene 101 protein (Homo sapiens), sequence (Q99816 whole entry, looked up, the tested form may be a part): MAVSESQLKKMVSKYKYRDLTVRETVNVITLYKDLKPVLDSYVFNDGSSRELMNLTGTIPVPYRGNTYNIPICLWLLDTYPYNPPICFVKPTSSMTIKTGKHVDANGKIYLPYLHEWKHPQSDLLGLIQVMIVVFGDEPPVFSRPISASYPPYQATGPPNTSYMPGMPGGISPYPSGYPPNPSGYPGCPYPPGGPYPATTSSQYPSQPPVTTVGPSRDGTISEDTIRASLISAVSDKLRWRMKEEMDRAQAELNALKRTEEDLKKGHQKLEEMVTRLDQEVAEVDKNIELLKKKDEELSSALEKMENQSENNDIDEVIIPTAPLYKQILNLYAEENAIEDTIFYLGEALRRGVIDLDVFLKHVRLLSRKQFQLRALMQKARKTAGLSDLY
# ATPase family AAA domain-containing protein 5 (Homo sapiens), sequence (Q96QE3 whole entry, looked up, the tested form may be a part): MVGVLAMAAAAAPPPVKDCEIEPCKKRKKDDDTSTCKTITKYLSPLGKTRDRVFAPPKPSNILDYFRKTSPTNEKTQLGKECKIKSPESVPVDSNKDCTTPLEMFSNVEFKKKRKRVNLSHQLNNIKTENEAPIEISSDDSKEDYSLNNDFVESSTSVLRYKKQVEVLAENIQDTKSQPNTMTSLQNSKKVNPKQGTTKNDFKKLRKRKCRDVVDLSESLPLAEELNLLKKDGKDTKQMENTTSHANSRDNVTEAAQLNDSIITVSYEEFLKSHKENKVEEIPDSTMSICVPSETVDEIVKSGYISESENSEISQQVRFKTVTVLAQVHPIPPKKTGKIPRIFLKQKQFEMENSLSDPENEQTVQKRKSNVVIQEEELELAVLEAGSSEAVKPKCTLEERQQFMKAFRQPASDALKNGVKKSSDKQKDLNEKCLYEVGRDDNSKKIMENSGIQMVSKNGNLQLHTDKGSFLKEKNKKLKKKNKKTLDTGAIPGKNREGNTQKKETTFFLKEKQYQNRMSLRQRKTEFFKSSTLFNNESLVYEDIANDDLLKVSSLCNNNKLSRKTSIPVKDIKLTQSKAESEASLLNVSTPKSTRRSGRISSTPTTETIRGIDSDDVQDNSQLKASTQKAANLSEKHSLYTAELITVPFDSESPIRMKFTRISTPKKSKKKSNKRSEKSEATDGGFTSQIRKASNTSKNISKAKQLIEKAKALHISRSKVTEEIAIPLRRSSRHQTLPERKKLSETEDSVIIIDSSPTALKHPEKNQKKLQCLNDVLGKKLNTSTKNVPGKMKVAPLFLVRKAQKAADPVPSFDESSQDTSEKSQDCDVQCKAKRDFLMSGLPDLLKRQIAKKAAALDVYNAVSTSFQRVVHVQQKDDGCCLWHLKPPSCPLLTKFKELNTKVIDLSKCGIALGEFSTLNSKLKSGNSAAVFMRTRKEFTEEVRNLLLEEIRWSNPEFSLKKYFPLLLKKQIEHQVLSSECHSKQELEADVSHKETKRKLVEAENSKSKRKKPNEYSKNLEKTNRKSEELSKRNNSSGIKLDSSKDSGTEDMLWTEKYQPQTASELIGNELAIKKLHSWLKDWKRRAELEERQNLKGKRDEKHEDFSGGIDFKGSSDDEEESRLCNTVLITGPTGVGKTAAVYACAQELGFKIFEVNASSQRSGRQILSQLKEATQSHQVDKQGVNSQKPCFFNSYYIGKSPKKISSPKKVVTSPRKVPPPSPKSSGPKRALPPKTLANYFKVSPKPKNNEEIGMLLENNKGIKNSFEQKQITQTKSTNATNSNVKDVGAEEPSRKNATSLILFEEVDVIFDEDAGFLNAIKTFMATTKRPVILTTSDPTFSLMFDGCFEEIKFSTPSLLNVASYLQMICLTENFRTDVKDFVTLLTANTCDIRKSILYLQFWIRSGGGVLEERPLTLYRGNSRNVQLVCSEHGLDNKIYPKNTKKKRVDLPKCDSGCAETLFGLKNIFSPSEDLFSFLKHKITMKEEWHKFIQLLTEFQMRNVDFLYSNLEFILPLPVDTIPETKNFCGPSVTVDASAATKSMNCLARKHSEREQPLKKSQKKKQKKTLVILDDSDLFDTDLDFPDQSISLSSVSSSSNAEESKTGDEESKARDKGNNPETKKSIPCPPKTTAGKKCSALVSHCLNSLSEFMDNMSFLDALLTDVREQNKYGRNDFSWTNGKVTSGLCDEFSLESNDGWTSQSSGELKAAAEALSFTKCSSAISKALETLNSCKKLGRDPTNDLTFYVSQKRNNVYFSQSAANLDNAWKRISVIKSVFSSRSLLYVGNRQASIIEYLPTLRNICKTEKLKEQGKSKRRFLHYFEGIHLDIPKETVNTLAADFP
# Beta-2 adrenergic receptor (Homo sapiens), sequence (P07550 whole entry, looked up): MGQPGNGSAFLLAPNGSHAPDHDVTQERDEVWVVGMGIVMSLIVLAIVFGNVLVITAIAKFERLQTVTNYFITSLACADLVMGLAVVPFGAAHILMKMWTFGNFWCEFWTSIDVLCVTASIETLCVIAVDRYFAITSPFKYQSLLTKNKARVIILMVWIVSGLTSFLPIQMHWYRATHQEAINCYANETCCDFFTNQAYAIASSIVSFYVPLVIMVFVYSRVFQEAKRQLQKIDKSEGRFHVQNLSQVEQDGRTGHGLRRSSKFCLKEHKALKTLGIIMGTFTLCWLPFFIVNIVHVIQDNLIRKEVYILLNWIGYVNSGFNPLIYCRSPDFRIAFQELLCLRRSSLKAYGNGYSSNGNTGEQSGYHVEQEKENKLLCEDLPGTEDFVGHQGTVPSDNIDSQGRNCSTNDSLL
# Phosphoglycerate kinase, glycosomal (Trypanosoma brucei brucei), sequence (P07378 whole entry, looked up): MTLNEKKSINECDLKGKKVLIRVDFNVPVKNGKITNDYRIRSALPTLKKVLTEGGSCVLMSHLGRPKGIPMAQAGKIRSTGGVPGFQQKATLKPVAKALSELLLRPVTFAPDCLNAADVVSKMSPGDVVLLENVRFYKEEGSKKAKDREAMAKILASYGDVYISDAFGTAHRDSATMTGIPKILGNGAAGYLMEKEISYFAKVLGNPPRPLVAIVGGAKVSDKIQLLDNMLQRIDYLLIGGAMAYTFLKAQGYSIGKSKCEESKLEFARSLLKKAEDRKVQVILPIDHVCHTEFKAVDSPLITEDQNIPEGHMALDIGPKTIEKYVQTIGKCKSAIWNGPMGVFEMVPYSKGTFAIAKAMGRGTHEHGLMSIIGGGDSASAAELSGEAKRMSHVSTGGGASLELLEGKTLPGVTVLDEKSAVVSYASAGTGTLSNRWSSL
# Chromobox protein homolog 1 (Homo sapiens), sequence (P83916 whole entry, looked up): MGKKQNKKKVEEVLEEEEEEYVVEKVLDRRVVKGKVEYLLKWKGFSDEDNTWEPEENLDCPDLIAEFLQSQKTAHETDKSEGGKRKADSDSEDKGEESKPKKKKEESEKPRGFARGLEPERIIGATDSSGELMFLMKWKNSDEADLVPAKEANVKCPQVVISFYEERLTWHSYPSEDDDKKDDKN
# Glucagon-like peptide 1 receptor (Homo sapiens), sequence (P43220 whole entry, looked up): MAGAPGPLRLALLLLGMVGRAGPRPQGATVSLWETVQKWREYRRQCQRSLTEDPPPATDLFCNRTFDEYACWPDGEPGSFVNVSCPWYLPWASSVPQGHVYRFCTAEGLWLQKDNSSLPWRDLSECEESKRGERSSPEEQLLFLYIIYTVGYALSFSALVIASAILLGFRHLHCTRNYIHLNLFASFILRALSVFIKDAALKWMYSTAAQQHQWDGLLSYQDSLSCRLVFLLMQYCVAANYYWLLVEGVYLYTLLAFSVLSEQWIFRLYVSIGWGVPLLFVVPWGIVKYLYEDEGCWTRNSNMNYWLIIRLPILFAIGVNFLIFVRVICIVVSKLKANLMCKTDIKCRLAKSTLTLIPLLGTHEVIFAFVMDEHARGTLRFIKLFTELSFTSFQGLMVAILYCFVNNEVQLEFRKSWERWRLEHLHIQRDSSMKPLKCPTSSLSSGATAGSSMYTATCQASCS
compound,measurement,setting,value
CN1C2CCCC1CC(NC(=O)c1nn(C)c3ccccc13)C2 (configuration not stated),outcome,[1],inactive
same,outcome,[2],inactive
same,Potency,[3],inactive
same,Potency,[4],inactive
same,Potency,[5],inactive
same,Potency,[6],inactive
same,outcome,[7],inactive
same,outcome,[8],inactive
same,outcome,[9],inactive
same,Potency,[10],inactive
same,Potency,[11],inactive
same,Potency,[12],inactive
same,outcome,[13],inactive
same,outcome,[14],inactive
same,outcome,[15],inactive
same,Potency,[16],inactive
same,Potency,[17],inactive
same,outcome,[18],inactive
same,viability change,[18],0.0672%
same,outcome,[19],inactive
same,Potency,[20],inactive
same,outcome,[21],inactive
same,Potency,[22],inactive
same,Potency,[23],inactive
same,Potency,[24],inactive
same,outcome,[25],inactive
same,outcome,[26],inactive
